Experimental data published in PubChem BioAssay (EPA / NIEHS).
Inconclusive results are not listed. Calls of active or inactive are those of the source. How the source made its calls: active means hit-call score of the fitted dose curve at least 0.9, where 1 is the maximum; inconclusive means response in the unintended direction; inactive means score below 0.9.

Experiment: TAMU_HCS_1.5hr_SingleDonor1434_Cytotoxicity: Cytotoxicity Assessment using High-content Screening (HCS) Fluorescent Imaging for the Texas A&M University (TAMU) 1.5-hr Human Induced Pluripotent Stem Cell (iPSC)-derived Cardiotoxicity Assay (AID 2284234)
Procedure, shortened: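 Human iPSC-derived cardiomyocytes dosed at 0.2, 1, 10, 100 uM final (0.5% DMSO) for 90 min at 37 C. Hoechst 33342-stained nuclei counted by 10x high-content imaging; POD is EC10, a 10% drop in total cell count versus DMSO.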

Compound	outcome	AC50
O=S1OCC2C(CO1)C1(Cl)C(Cl)=C(Cl)C2(Cl)C1(Cl)Cl (configuration not stated)	inactive	–
CCOCN(C(=O)CCl)c1c(C)cccc1CC	–	81.6 µM (active)
